In PubChem BioAssay (NCATS):
Results filed as inconclusive are left out. A call without a number means that no potency is given here. Active and inactive are the calls of the source. The call rests on the fitted dose curve; in most records, active means well fitted inhibition curve with a large enough effect; inconclusive means small, poorly fitted or top-dose-only effect; inactive means no such curve, though single readings can be large or run the other way.

Assay: qHTS assay for measurement of the activity of small molecule inhibitors on Zika virus induced Caspase-3 activity in human iPSC derived neural progenitor cells (hNPCs) (AID 1224857); further: nearly all actives have a fitted effect of over 65% in size
Details: hNPCs ZIKV-induced caspase-3/7, Caspase-Glo luminescence, 6 h; series mostly up to 45.7 µM
How it was run: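 Percent inhibition of virus-induced caspase-3/7 luminescence (Caspase-Glo), scaled between uninfected cells and Zika-infected cells. hNPCs received compound 1 hr before ZIKV at 2 FFU/cell, with 6 hours infection at 37 C.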
Potency means the concentration at half of the fitted maximal effect.

SMILES	Potency
CCCCCCCCCCCCCCCCCCOC[C@H](COP(=O)([O-])OCC[N+](C)(C)C)OC	inactive
O=c1[nH]c2cc(Cl)ccc2c(O)c1-c1ccc(Oc2ccccc2)cc1	inactive
COc1ccccc1N1CCN(CCN(C(=O)c2ccc(F)cc2)c2ccccn2)CC1	inactive
CCCC(=O)NCCc1c2n(c3ccc(OC)cc13)CCCc1ccccc1-2	inactive
CC[C@@H]1Cc2cc(O)ccc2C2=C1c1ccc(O)cc1C[C@H]2CC	inactive
N[C@H]1CONC1=O	inactive
C=C1C(=O)O[C@@H]2[C@H]3O[C@]3(C)CCC=C(C)CC[C@@H]12	inactive
N#Cc1cc2nc(O)c(O)nc2cc1[N+](=O)[O-]	inactive
CCCOC(=O)c1c(-c2ccccc2)nc(CC)c(C(=O)SCC)c1CCC	inactive
Nc1ncnc2c1nc(Sc1ccc(Cl)cc1)n2[C@H]1OC2COP(=O)(O)O[C@@H]2C1O (stereo partly drawn)	inactive
NCC(O)c1ccc(O)c(O)c1 (stereo not drawn)	inactive
NC1CONC1=O (stereo not drawn)	inactive
Oc1ccc(/C=C/c2ccc(/C=C/c3ccc(O)cc3)c(Br)c2)cc1	inactive
COc1ccc(C(=O)NCc2cccnc2)cc1C(=O)NCc1cccnc1	inactive
NC1C=CC=C(C(=O)O)C1 (stereo not drawn)	inactive
COc1ccc(CCN(C)CCc2ccc(OC)c(OC)c2)cc1OC	inactive
CC(=O)/C(C)=N/O	inactive
COc1ccc(CCn2nnnc2C2(c3ccc(C)cc3)CC2)cc1	inactive
NC(N)=N[C@@H](CCC(=O)O)C(=O)O	inactive

SMILES	Potency
CCCCS(=N)(=O)CC[C@H](N)C(=O)O (stereo partly drawn)	inactive
N[C@@H](Cc1ccc(O)c(I)c1)C(=O)O	inactive
Cc1nc2c(OCc3ccccc3)cccn2c1CC#N	inactive
CCCn1c(=O)c2c(ncn2C)n(CCC)c1=O	inactive
COc1cccc(OC)c1OCCNCC1CSc2ccccc2O1 (stereo not drawn)	inactive
O=c1ccc2c(OCCCCc3ccccc3)c3ccoc3cc2o1	inactive
C[C@]12C=CC(=O)C=C1CC[C@@H]1C2=CC[C@]2(C)[C@@H](C(=O)CN3CCN(c4cc(N5CCCC5)nc(N5CCCC5)n4)CC3)CC[C@@H]12	inactive
CC1CCN=C(N)S1 (stereo not drawn)	inactive
N#CC(=C(\N)Sc1ccccc1N)/C(C#N)=C(/N)Sc1ccccc1N	inactive
CN1CCC2(CCN3CCc4c(oc5ccccc45)C3C2)N(C)C1=O (stereo not drawn)	inactive
NC[C@@H]1O[C@H](c2ccccc2)Cc2c1ccc(O)c2O	inactive
Cc1nc(N=Nc2ccc(S(=O)(=O)O)cc2S(=O)(=O)O)c(COP(=O)(O)O)c(C=O)c1O	inactive
CCCc1c(OCCCOc2ccc(OCC(=O)O)cc2)ccc(C(C)=O)c1O	inactive
O=C(O)C1=CCNCC1	inactive
NOCC(=O)O	inactive
C=CCN1CCc2c(cc(O)c(O)c2Cl)C(c2ccccc2)C1 (stereo not drawn)	inactive
N#C/C(=C\c1ccc(O)c(O)c1)C(=O)NCCc1ccccc1	inactive
CC[C@H](NC(=O)c1c(C)c(-c2ccccc2)nc2ccccc12)c1ccccc1	inactive
Nc1ccc(-c2ccc3ccccc3n2)cc1	7.08 µM (active)
